Data as given in PubChem BioAssay (NCATS).
Several values for one entry are separate records, joined by “and”; a condition that tells them apart may be missing. Equal entries are not always repeated. Results filed as inconclusive are left out. Activity calls are given as the source filed them. Unless noted, calls come from the whole dose curve; as a rule, active = well fitted curve in the direction sought with a large enough effect; inconclusive = small, poorly fitted or top-dose-only effect, or another doubt; inactive = no such curve, though single readings can be large; an effect the other way counts as inactive or inconclusive.

Experiments:
[1] = Primary qHTS for small molecule stabilizers of the endoplasmic reticulum resident proteome: Secreted ER Calcium Modulated Protein (SERCaMP) assay (AID 1508630); note: % is set by controls: 0 for no effect and ±100 for the full control effect
Outline: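 GLuc-SERCaMP-expressing SH-SY5Y cells, pretreated 16 h with compound, are challenged with thapsigargin to empty ER calcium stores; after 4 h, coelenterazine is added directly to the medium and luminescence is imaged.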

[2] = Primary qHTS for inhibitors of nuclear receptor binding SET domain protein 2 (NSD2) in an isogenic RCH-ACV NSD2 p.E1099K mutant (9B) (AID 1645876); note: nearly all actives have a fitted effect of over 70% in size; note: potency is the fitted concentration of half-maximal effect
[3] = target: Cytochrome P450 2D6 (Homo sapiens) (UniProt P10635); assay: Cytochrome P450 family 2 subfamily D member 6 (CYP2D6) small molecule antagonists: luciferase biochemical (cell-free) qHTS assay (AID 1645840; active = well fitted curve in the direction sought with a large enough effect in the repeat runs; an effect the other way counts as inactive or inconclusive; note: % is set by controls: 0 for no effect and ±100 for the full control effect; nearly all actives have a fitted effect of over 55% in size)
Chain of Cytochrome P450 2D6 (Homo sapiens) (P10635 whole entry, looked up): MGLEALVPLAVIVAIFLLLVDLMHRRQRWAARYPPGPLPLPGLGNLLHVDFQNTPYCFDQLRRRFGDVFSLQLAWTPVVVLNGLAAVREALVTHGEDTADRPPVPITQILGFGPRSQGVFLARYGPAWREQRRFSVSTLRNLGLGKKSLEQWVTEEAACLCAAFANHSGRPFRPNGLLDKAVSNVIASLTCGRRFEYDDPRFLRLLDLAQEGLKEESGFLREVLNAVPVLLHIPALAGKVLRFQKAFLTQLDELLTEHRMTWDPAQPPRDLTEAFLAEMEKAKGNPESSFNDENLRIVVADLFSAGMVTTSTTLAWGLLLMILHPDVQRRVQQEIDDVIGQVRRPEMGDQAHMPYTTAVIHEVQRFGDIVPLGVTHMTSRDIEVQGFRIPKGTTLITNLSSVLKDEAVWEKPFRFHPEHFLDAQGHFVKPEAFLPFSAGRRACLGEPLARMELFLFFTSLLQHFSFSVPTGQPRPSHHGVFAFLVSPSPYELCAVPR
Outline: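 P450-Glo luminescent screen: recombinant CYP2D6 enzyme–proluciferin substrate mix preincubated with compound 10 min at room temperature, then NADPH regeneration added for 1 h at room temperature. Detection reagent added for 20 min; luciferin light read as relative luminescence units.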

[4] = target: Cytochrome P450 2C9 (Homo sapiens) (UniProt P11712); assay: Cytochrome P450 family 2 subfamily C member 9 (CYP2C9) small molecule antagonists: luciferase biochemical (cell-free) qHTS assay (AID 1645842; active = well fitted curve in the direction sought with a large enough effect in the repeat runs; an effect the other way counts as inactive or inconclusive; note: nearly all actives have a fitted effect of over 55% in size; note: potency is the fitted concentration of half-maximal effect; for activity change, negative = inhibition: % is set by controls: 0 for no effect and ±100 for the full control effect)
Chain of Cytochrome P450 2C9 (Homo sapiens) (P11712 whole entry, looked up): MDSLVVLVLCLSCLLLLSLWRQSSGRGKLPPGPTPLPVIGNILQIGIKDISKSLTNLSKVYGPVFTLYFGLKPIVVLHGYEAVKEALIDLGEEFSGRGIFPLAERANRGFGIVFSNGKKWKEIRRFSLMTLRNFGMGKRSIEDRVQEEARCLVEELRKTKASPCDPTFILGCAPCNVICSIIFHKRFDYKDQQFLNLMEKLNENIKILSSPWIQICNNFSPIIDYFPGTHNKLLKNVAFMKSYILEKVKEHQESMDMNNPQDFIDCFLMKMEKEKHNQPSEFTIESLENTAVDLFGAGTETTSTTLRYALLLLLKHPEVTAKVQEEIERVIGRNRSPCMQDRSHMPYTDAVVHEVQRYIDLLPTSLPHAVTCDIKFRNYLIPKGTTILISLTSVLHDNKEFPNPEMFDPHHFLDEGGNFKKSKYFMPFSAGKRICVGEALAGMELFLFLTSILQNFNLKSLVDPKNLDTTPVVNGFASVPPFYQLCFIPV
Outline: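 Luminescence, after 20 min with luciferin detection reagent, reflected CYP2C9 turnover during a 1 h NADPH-driven reaction at 37C. Enzyme-substrate mix contained 0.4% bovine serum albumin and was preincubated with compound 10 min at room temperature.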

[5] = Primary qHTS for inhibitors of nuclear receptor binding SET domain protein 2 (NSD2) in an RCH-ACV wild type WT cells (2C) (AID 1645877); note: nearly all actives have a fitted effect of over 70% in size; note: potency is the fitted concentration of half-maximal effect
[6] = target: Catechol O-methyltransferase (Homo sapiens) (UniProt P21964); assay: Confirmatory Screen for Target Class Profiling of Small Molecule Inhibitors of Methyltransferases (AID 1745852; calls by dose curve; note: potency is the fitted concentration of half-maximal effect; for activity change, negative = inhibition: % is set by controls: 0 for no effect and ±100 for the full control effect); conditions: MTase-Glo luminescence, SAH detection, recombinant enzyme; measured here: COMT max response; stronger effect = lower value
Chain of Catechol O-methyltransferase (Homo sapiens) (P21964 whole entry, looked up): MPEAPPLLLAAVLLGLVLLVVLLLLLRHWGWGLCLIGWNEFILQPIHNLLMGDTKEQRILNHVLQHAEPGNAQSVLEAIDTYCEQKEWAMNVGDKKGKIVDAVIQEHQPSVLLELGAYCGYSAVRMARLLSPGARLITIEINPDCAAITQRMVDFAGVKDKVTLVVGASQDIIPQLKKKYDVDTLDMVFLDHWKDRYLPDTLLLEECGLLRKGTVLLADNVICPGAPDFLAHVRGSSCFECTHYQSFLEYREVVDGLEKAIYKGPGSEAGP

[7] = target: Guanidinoacetate N-methyltransferase (Homo sapiens) (UniProt Q14353); assay: as above; conditions: MTase-Glo luminescence, SAH detection, recombinant enzyme; activity change, negative = inhibition: at 57.3 µM (top of the series) unless noted
[8] = target: Rap guanine nucleotide exchange factor 3 (Homo sapiens) (UniProt O95398); assay: Confirmatory qHTS for antagonist of cAMP-regulated guanine nucleotide exchange factor 3 (EPAC1) (AID 1645880); conditions: EPAC1 Rap1B-BODIPY-GDP exchange, fluorescence; note: potency is the fitted concentration of half-maximal effect; nearly all actives have a fitted effect of over 55% in size
Chain of Rap guanine nucleotide exchange factor 3 (Homo sapiens) (O95398 whole entry, looked up): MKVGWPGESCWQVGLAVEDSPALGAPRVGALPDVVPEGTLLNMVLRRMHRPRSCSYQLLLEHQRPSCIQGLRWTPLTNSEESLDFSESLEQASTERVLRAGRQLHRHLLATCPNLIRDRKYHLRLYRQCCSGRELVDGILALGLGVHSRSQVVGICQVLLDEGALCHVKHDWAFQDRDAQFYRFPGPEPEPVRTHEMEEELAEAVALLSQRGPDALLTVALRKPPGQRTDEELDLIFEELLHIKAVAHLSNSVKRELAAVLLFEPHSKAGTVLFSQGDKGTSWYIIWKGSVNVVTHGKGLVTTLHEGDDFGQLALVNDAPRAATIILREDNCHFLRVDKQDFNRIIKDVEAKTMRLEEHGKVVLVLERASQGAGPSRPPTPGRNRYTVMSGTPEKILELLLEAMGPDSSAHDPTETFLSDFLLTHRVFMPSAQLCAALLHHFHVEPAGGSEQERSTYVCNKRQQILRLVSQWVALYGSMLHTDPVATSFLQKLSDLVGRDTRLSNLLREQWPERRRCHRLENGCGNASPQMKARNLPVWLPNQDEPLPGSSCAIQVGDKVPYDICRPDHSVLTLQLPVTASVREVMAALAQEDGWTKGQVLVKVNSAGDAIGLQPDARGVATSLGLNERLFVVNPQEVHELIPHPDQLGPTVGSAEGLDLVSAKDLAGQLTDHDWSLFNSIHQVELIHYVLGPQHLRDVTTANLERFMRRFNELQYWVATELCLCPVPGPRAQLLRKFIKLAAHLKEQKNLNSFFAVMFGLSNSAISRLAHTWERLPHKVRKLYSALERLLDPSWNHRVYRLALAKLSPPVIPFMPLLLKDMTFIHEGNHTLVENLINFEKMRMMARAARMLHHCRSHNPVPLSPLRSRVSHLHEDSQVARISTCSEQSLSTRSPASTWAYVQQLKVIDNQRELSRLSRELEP
Outline: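 Nucleotide exchange uses 100 nM EPAC1, 250 nM RAP1B-BODIPY-GDP and 50 uM GDP, with compounds in a concentration-titration series. After 5 min at room temperature, fluorescence (480 nm ex/540 nm em) is read every 5 min for 30 min. Data are normalized to control ATA and DMSO.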

[9] = target: Rap guanine nucleotide exchange factor 3 (Homo sapiens) (UniProt O95398); assay: Confirmatory qHTS for agonist of cAMP-regulated guanine nucleotide exchange factor 3 (EPAC1) (AID 1645881);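 note: EPAC1 catalysed release of BODIPY-GDP from Rap1B seen as fluorescence loss; 100% = effect of cAMP agonist control; nearly all actives have a fitted effect of over 75% in size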
[10] = target: Rap guanine nucleotide exchange factor 4 (Homo sapiens) (UniProt Q8WZA2); assay: Confirmatory qHTS for agonist of cAMP-regulated guanine nucleotide exchange factor 4 (EPAC2) (AID 1645884);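 note: nucleotide exchange releases bodipy-GDP from Rap1 and this lowers its fluorescence; % is set by controls: 0 for no effect and ±100 for the full control effect; nearly all actives have a fitted effect of over 65% in size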
Chain of Rap guanine nucleotide exchange factor 4 (Homo sapiens) (Q8WZA2 whole entry, looked up): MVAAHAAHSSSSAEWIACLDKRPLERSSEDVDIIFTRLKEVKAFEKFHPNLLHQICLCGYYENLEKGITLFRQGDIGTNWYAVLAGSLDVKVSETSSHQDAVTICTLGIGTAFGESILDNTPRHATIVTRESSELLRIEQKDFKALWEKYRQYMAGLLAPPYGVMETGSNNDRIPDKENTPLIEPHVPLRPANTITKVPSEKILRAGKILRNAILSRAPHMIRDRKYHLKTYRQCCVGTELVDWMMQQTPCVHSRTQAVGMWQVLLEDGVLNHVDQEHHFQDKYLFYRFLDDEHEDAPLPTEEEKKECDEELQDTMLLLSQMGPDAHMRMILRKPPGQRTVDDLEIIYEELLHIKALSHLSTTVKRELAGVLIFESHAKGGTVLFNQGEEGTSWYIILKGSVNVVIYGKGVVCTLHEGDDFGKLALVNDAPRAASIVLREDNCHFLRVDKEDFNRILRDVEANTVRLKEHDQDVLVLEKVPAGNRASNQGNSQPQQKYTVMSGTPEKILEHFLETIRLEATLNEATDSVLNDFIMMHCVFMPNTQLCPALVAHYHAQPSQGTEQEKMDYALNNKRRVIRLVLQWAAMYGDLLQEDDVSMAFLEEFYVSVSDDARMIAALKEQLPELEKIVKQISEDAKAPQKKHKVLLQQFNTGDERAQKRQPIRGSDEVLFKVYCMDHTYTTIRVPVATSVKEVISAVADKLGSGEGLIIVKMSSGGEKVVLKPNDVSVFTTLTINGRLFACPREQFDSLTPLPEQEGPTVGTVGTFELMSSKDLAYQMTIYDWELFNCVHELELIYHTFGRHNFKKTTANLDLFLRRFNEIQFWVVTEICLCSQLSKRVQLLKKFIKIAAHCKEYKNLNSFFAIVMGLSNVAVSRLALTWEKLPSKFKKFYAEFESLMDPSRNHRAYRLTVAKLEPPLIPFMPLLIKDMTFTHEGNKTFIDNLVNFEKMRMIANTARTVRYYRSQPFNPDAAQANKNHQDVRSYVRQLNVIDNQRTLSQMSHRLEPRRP

[11] = target: Rap guanine nucleotide exchange factor 4 (Homo sapiens) (UniProt Q8WZA2); assay: Confirmatory qHTS for antagonist of cAMP-regulated guanine nucleotide exchange factor 4 (EPAC2) (AID 1645885); conditions: EPAC2 Rap1B-BODIPY-GDP exchange fluorescence, biochemical; note: potency is the fitted concentration of half-maximal effect; nearly all actives have a fitted effect of over 25% in size

Compound: CC(C)(C)c1cc(C(C)(C)C)c(NC(=O)c2c[nH]c3ccccc3c2=O)cc1O
- Potency [1]: inactive
- Potency [2]: 14.8 µM (active)

Compound: Cc1c(CN2CCN(S(C)(=O)=O)CC2)sc2c(N3CCOCC3)nc(-c3cnc(N)nc3)nc12
- Potency [1]: inactive
- Potency [3]: inactive
- Potency [4]: 10.7 µM (active)
- Potency [2]: 29 nM (active) and 74.2 nM (active)
- Potency [5]: 32.5 nM (active) and 118 nM (active)
- activity [6]: -10.4%
- activity change, negative = inhibition [7]: -5.48%

Compound: CC1(O)CC(c2nc(-c3ccc4ccc(-c5ccccc5)nc4c3)c3c(N)nccn23)C1 (stereo unspecified)
- Potency [1]: inactive
- Potency [4]: 2.13 µM (active) and 952 nM (active)
- Potency [2]: 12.9 µM (active)
- Potency [5]: 18.3 µM (active)

Compound: COc1cc(C(=O)NS(=O)(=O)c2ccccc2C)ccc1Cc1cn(C)c2ccc(NC(=O)OC3CCCC3)cc12
- Potency [1]: inactive
- Potency [4]: 13.8 µM (active)
- Potency [2]: inactive
- Potency [5]: inactive
- Potency [8]: 25 µM (active)
- outcome [9]: inactive
- outcome [10]: inactive
- Potency [11]: 49.4 µM (active)

Compound: CNc1nccc(-c2cccnc2Oc2cc(C(=O)Nc3cccc(C(F)(F)F)c3)ccc2C)n1
- Potency [1]: inactive
- Potency [4]: 3.01 µM (active)
- Potency [2]: 2.58 µM (active) and 3.72 µM (active)
- Potency [5]: 4.09 µM (active)

Compound: C=CCn1c(=O)c2cnc(Nc3ccc(N4CCN(C)CC4)cc3)nc2n1-c1cccc(C(C)(C)O)n1
- Potency [1]: inactive
- Potency [3]: inactive
- Potency [2]: 290 nM (active) and 372 nM (active)
- Potency [5]: 230 nM (active) and 468 nM (active)
- activity [6]: -20.7%
- activity change, negative = inhibition [7]: -6.72%

Compound: Cc1ccc(CN2CCNCC2)cc1NC(=O)CNc1ccc(F)c(F)c1
- Potency [1]: inactive
- Potency [4]: inactive
- Potency [2]: inactive
- Potency [5]: inactive

Compound: Clc1cccc(-c2nnnn2Cc2cccnc2)c1Cl
- Potency [1]: inactive
- Potency [3]: inactive
- Potency [2]: inactive
- Potency [5]: inactive

Compound: O=C(c1ccc(Nc2nccc(-c3cc4ccccc4s3)n2)cc1)N1CCC(N2CCCC2)CC1
- Potency [1]: inactive
- Potency [4]: inactive
- Potency [2]: 1.45 µM (active) and 1.66 µM (active)
- Potency [5]: 1.63 µM (active) and 1.66 µM (active)
- activity [6]: -18.2%
- activity change, negative = inhibition [7]: -6.01%

Compound: O=C(O)C1(Cc2cccc(Nc3nccs3)n2)CCC(Oc2cccc(Cl)c2F)CC1 (stereo unspecified)
- Potency [1]: inactive
- Potency [3]: inactive
- Potency [4]: 7.56 µM (active)
- Potency [2]: 1.45 µM (active)
- activity [6]: -35%
- Potency [7]: 42.9 µM (active)
